# This is a sample that favours compounds with a hit; in the whole collection about 19% have one here.
# HT1080 IDH1KD tx – kills HT-1080 cells with IDH1 knockdown | HT-1080 IDH1 knockdown viability, ATP luminescence, 48 h | Potency, µM (series often up to 46.1 µM), for the others: at the top dose activity, negative = toxicity, hits mostly cytotoxic | 2% of 360,000 active | AID 686971;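 also: potency is read from the fitted curve at half-maximal effect; 0% = DMSO wells and -100% = cell-free medium wells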
#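 Viability of IDH1-knockdown HT-1080 fibrosarcoma cells was assessed by CellTiter-Glo after 48 h at 37 °C with titrated compound; concentration-effect curves were classified by fit quality and response size.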
# IL-1B inflam inh – inhibitors of inflammasome signaling (IL-1 beta secretion); 4.7% of 360,000 active; activity change, % at 57.5 µM; THP-1 LPS/ATP IL-1B secretion, AlphaLISA, 16 h; stronger effect = lower value; in the data active = activity change below about -50%; inconclusive = mostly about -30% to -49%
#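 THP-1 cells pretreated 1 hr with compounds (up to 57.5 uM final), then stimulated with LPS (250 ng/mL final) plus ATP (1.25 mM final); secreted IL-1B measured by AlphaLISA after 16 hr, decreased signal indicating inhibition.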
# DT40 TDP1 CPT – DT40-hTDP1 cell growth loss with CPT; chicken DT40 Tdp1-/-;hTDP1 cells + 20 nM CPT, ATP luminescence, 48 h; Potency, µM (highest dose often 46.2 µM), inactives show at the top dose activity change, negative = growth inhibition, usual class: inhibitors; 12% of 420,000 active; also: potency is read from the fitted curve at half-maximal effect; nearly all actives have a fitted effect of over 55% in size
#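 Chicken DT40 Tdp1-/- cells complemented with human TDP1, 400 cells/well, exposed to compounds plus 20 nM camptothecin for at least 48 h at 37 C; viability read as ATP content by CellTiter-Glo luminescence.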
# HT1080-NT tox – kills 2HG-producing HT-1080-NT fibrosarcoma cells; 1.6% of 360,000 active; Potency, µM (top dose mostly 46.1 µM), for the others: at the top dose activity, negative = less viability, actives largely listed as cytotoxic; AID 686970; HT-1080-NT fibrosarcoma viability, CellTiter-Glo ATP luminescence, 48 h;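 also: NT is the 2HG producing partner of a matched IDH1 knockdown line; potency is read from the fitted curve at half-maximal effect; 0% = DMSO-treated cells and -100% = media-only wells without cells; nearly all actives have a fitted effect of over 55% in size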
#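 Viability of the 2HG-overproducing fibrosarcoma line after 48 hours of compound exposure at 37 degrees C was determined by luminescence with CellTiter-Glo, and concentration-effect curves were then fitted and categorized.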
# uPA generation – cell surface uPA generation inhibition; 0.31% of 330,000 active; Potency, µM (highest dose often 38.3 µM), for the others: top-dose activity change, negative = inhibition, most hits filed as inhibitors; cell surface uPA generation assay, qHTS; active = well fitted inhibition curve with a large enough effect; inconclusive = small, poorly fitted or top-dose-only effect; inactive = no such curve, though single readings can be large or run the other way; tested in mouse RAW 264.7 cells; also: potency is read from the fitted curve at half-maximal effect; nearly all actives have a fitted effect of over 55% in size
# DT40 TDP1 no CPT – qHTS for Inhibitors of human tyrosyl-DNA phosphodiesterase 1 (TDP1): qHTS in cells in absence of CPT; DT40 Tdp1-/- hTDP1 cells, no CPT, ATP luminescence, 48 h; Potency, µM (series often up to 46.2 µM), inactives show at the top dose activity change, negative = growth inhibition, actives largely listed as inhibitors; 15% of 420,000 active; AID 686978, 2013; also: potency is read from the fitted curve at half-maximal effect; nearly all actives have a fitted effect of over 55% in size
#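 Chicken DT40 Tdp1-/- cells stably complemented with human TDP1 were seeded at 400 cells/well with DMSO in place of 20 nM camptothecin. After compound pinning, cells grew at least 48 hr at 37 °C; viability read by CellTiter-Glo luminescence.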
# * = called active by the depositor; ? = inconclusive; · = not tested or not shown. Unless noted, calls follow the shape of the dose curve; as a rule, active = well fitted curve in the direction sought with a large enough effect; inconclusive = small, poorly fitted or top-dose-only effect, or another doubt; inactive = no such curve, though single readings can be large; an effect the other way counts as inactive or inconclusive. Unless noted, % is scaled to controls: 0 for no effect and ±100 for the full control effect.
SMILES,HT1080 IDH1KD tx,IL-1B inflam inh,DT40 TDP1 CPT,HT1080-NT tox,uPA generation,DT40 TDP1 no CPT
Clc1cccc(Cc2c(-c3ccccc3)nc3c4ccccc4ccn23)c1,-19.0%,19.9,?,-25.0%,·,13µM*
COc1cc(CNCCO)cc(Br)c1OCc1cccs1,-26.8%,-20.6,-17.2%,?,-5.5%,29.1µM*
Nc1nc2ccc(NC(=O)c3ccco3)cc2s1,2.2%,5.6,7.9%,-16.4%,-1.1%,-17.4%
O=C(COC(=O)c1cc(-c2cccs2)nn1-c1ccccc1)Nc1ccc(F)c([N+](=O)[O-])c1,-5.3%,-4.9,-24.9%,-1.3%,19.4%,-21.5%
Cc1ccc(C(=O)n2c3ccccc3c3ccccc32)cc1,6.51µM*,42.9,5.8µM*,?,-9.8%,6.51µM*
CCOc1ccc2oc(=O)cc(C)c2c1,9.5%,-13.5,2.8%,6.8%,-2.5%,-16.9%
CC(=O)Nc1ccc2nc(SCCOc3ccccc3Cl)sc2c1,·,·,?,·,·,23.1µM*
CCC(=O)N1CCN(C(=O)CC)C1c1ccccc1,-3.3%,8.6,-0.7%,2.0%,3.3%,2.9%
COc1ccc(-c2cn3cccnc3n2)cc1NC(=O)COc1ccccc1,·,·,20.6µM*,·,·,13µM*
Cc1nc([N+](=O)[O-])c(Br)n1Cc1ccc(Cl)c(Cl)c1,?,-60.1*,5.17µM*,?,?,2.59µM*
CCCSc1ncc(Cl)c(C(=O)Nc2ccc(S(=O)(=O)Nc3ncccn3)cc2)n1,-9.0%,-3.7,-6.3%,-8.5%,1.1%,-4.8%
Cc1ccc(-n2nnnc2CNC(=O)c2ccccc2F)cc1C,·,·,-2.4%,·,·,-12.1%
O=C(NCCC(=O)N(CCc1ccccc1)Cc1ccccc1)c1ccc([N+](=O)[O-])cc1,-3.8%,-14.1,?,-6.3%,1.0%,23.1µM*
COc1ccc(N2CCN(C(=O)c3ccc(CNS(=O)(=O)c4ccc(C)cc4)cc3)CC2)cc1,?,?,?,-27.7%,-6.1%,11.6µM*
O=C(C[N+]1(CCc2ccccc2)CCOCC1)c1ccccc1,·,·,2.4%,·,·,-25.7%
CC1CCC(NC(=O)c2cc(Cl)nc3ccccc23)CC1 (stereo not drawn),8.0%,31.2,-0.1%,5.2%,10.0%,-23.5%
COc1ccc(NC(=O)CC2C(=O)N(C)C(=S)N2CCc2ccccc2)cc1 (stereo not drawn),-10.7%,-23.0,?,-8.3%,1.9%,?
Cc1cc(=O)[nH]c2nnc(SCc3c(F)cccc3Cl)n12,·,·,-32.4%,·,·,-5.5%
Cc1ccccc1-n1cc(CNC(=O)CCc2nnc(CCc3ccccc3)o2)cn1,22.9%,-6.6,1.8%,1.5%,3.1%,-16.2%
COCCCNC(=O)c1csc([C@@H]2O[C@H](CO)[C@H](O)[C@H](O)[C@H]2O)n1,25.7%,6.7,2.4%,22.9%,·,4.0%
COc1ccc(Cn2c(=S)[nH]c3cc(OC)c(OC)cc3c2=O)cc1,?,-15.9,14.4%,0.1%,-12.3%,?

# Bioassay records (PubChem)
